The text below walks through data of PubChem BioAssay (EPA / NIEHS).

SMILES strings stand for the structures. Where “and” joins values, the source holds several entries; their conditions need not be identical. Equal entries are not always repeated. A structure can be active in one record and inactive in another. Calls of active or inactive are those of the source. Rule for the calls: active = hit-call score of the fitted dose curve at least 0.9, where 1 is the maximum; inactive = score below 0.9.

What all share (details): mRNA level, 48 h; actives raise or lower the signal
Read-out in assay [1]: Cytochrome P450 (CYP2B6), CYP2B6 (gene 1555)
Put plainly: LTEA_HepaRG_CYP2B6: Life Technologies and Expression Analysis (LTEA) Assay for Cytochrome P450 (CYP2B6) using HepaRG (AID 2283481). A digest of the protocol: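 HepaRG cells plated 48 h, switched to serum-free induction medium, then dosed 48 h (8 points, half-log from 100 uM, 0.5% DMSO). RNA isolated; CYP2B6 expression measured by qRT-PCR; gain or loss fitted relative to DMSO.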

Read-out in another assay: CYP2C8 (gene 1558)
In words: LTEA_HepaRG_CYP2C8: Life Technologies and Expression Analysis (LTEA) Assay for CYP2C8 using HepaRG (AID 2283483). A digest of the protocol: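 CYP2C8 mRNA induction or loss, by qRT-PCR normalized to ACTB/GAPDH/POLR2A, is read in HepaRG cells after 48 h treatment. Concentrations run from 100 uM down in half-log dilutions, with 0.5% DMSO as vehicle and baseline.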

Read-out in another assay: CYP2C9 (gene 1559)
Put plainly: LTEA_HepaRG_CYP2C9: Life Technologies and Expression Analysis (LTEA) Assay for CYP2C9 using HepaRG (AID 2283484). Put shortly:
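Cells plated 48 h, switched to serum-free induction medium, then treated in duplicate for 48 h at eight concentrations (max 100 uM, 0.5% DMSO). RNA then analysed by qRT-PCR for CYP2C9; curves fitted in both directions relative to DMSO.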

Read-out in a further assay: CYP2E1 (gene 1571)
Put plainly: LTEA_HepaRG_CYP2E1: Life Technologies and Expression Analysis (LTEA) Assay for CYP2E1 using HepaRG (AID 2283485). A digest of the protocol:
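Differentiated HepaRG cells were treated in duplicate for 48 h with chemicals in 0.5% DMSO, from 100 uM downward in half-log dilutions. RNA was then analysed by qRT-PCR for CYP2E1 induction or loss.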

Read-out in a further assay: CYP4A11 (gene 1579)
Put plainly: LTEA_HepaRG_CYP4A11: Life Technologies and Expression Analysis (LTEA) Assay for CYP4A11 using HepaRG (AID 2283486). A digest of the protocol:
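HepaRG, 48 h chem exposure, 8 conc (100 uM top, half-log), 0.5% DMSO vehicle; qRT-PCR readout, housekeeping-gene normalized; bidirectional curve fit vs DMSO baseline.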

Read-out in assay [2]: Cytochrome P450 3A4 (Homo sapiens) (UniProt P08684)
Put plainly: LTEA_HepaRG_CYP3A4: Life Technologies and Expression Analysis (LTEA) Assay for CYP3A4 using HepaRG (AID 2283487). A digest of the protocol:
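Differentiated HepaRG cells in serum-free induction medium exposed in duplicate for 48 h to 8 half-log concentrations up to 100 uM in 0.5% DMSO. CYP3A4 mRNA measured by qRT-PCR normalized to ACTB, GAPDH and POLR2A; bidirectional fit versus DMSO.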

Read-out in assay [3]: DNA damage-inducible transcript 3 (DDIT3), DDIT3 (gene 1649)
In words: LTEA_HepaRG_DDIT3: Life Technologies and Expression Analysis (LTEA) Assay for DNA damage-inducible transcript 3 (DDIT3) using HepaRG (AID 2283488). A digest of the protocol: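 Changes in DDIT3 transcript, in either direction relative to 0.5% DMSO vehicle, were quantified by TaqMan qRT-PCR after 48 h chemical exposure of HepaRG cells at 8 concentrations, maximum 100 uM.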

Read-out in assay [4]: Pro-epidermal growth factor (Homo sapiens) (UniProt P01133)
In words: LTEA_HepaRG_EGF: Life Technologies and Expression Analysis (LTEA) Assay for Epidermal growth factor (EGF) using HepaRG (AID 2283489). Put shortly: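 HepaRG, 48 h dosing, 100 uM top, half-log x8, 0.5% DMSO. Readout: TaqMan qRT-PCR (Fluidigm array), housekeeping-normalized. Gain or loss of signal fit vs DMSO.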

Read-out in assay [5]: Early growth response protein 1 (EGR1) transcription factor, EGR1 (gene 1958)
In words: LTEA_HepaRG_EGR1: Life Technologies and Expression Analysis (LTEA) Assay for Early growth response protein 1 (EGR1) transcription factor using HepaRG (AID 2283490). Put shortly:
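Read-out is EGR1 mRNA level by qRT-PCR, normalized to three housekeeping genes and analysed for gain or loss of signal against 0.5% DMSO. Source cells: human HepaRG, treated 48 h at up to 100 uM in half-log dilutions.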

Read-out in assay [6]: Ezrin (EZR), EZR (gene 7430)
Put plainly: LTEA_HepaRG_EZR: Life Technologies and Expression Analysis (LTEA) Assay for Ezrin (EZR) using HepaRG (AID 2283491). Put shortly: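 Differentiated human HepaRG cells, 48 h after plating, were exposed in serum-free induction medium for 48 hours to eight half-log concentrations up to 100 uM in 0.5% DMSO. EZR mRNA was measured by TaqMan qRT-PCR, normalized to ACTB, GAPDH and POLR2A, and fitted bidirectionally against DMSO.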

Read-out in assay [7]: Cytochrome P450 3A7 (Homo sapiens) (UniProt P24462)
In words: LTEA_HepaRG_CYP3A7: Life Technologies and Expression Analysis (LTEA) Assay for CYP3A7 using HepaRG (AID 2283492). Put shortly:
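Human HepaRG liver cells, 48 h post-plating, switched to serum-free induction medium and exposed in duplicate for 48 h. Dosing: 100 uM top, half-log dilutions, 8 points, 0.5% DMSO vehicle. Read-out: CYP3A7 mRNA, gain or loss fitted against DMSO baseline.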

Read-out in a further assay: CYP3A5 (gene 1577)
Put plainly: LTEA_HepaRG_CYP3A5: Life Technologies and Expression Analysis (LTEA) Assay for CYP3A5 using HepaRG (AID 2283493). Put shortly:
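mRNA induction or loss of CYP3A5 assessed in HepaRG after 48 h dosing, 100 uM top concentration, duplicate wells; TaqMan qRT-PCR with ACTB, GAPDH, POLR2A normalization; 0.5% DMSO as negative control.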

Read-out in assay [8]: Fatty Acid-Binding Protein 1 (FABP1), FABP1 (gene 2168)
Put plainly: LTEA_HepaRG_FABP1: Life Technologies and Expression Analysis (LTEA) Assay for Fatty Acid-Binding Protein 1 (FABP1) using HepaRG (AID 2283494). Put shortly:
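HepaRG, 48 h post-plating switched to serum-free induction medium, then dosed 48 h (duplicate, 8 pts, ≤100 uM, 0.5% DMSO). RNA → Fluidigm TaqMan qRT-PCR, FABP1 normed to ACTB/GAPDH/POLR2A. Bidirectional curve fit vs DMSO.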

Read-out in assay [9]: Cytochrome P450 4A22 (Homo sapiens) (UniProt Q5TCH4)
Put plainly: LTEA_HepaRG_CYP4A22: Life Technologies and Expression Analysis (LTEA) Assay for Cytochrome P450 4A22 (CYP4A22) using HepaRG (AID 2283495). A digest of the protocol:
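Readout is CYP4A22 transcript induction or loss, quantified by qRT-PCR and normalized to ACTB, GAPDH and POLR2A. Human HepaRG cells receive test chemicals for 48 h at eight half-log concentrations from 100 uM in 0.5% DMSO.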

Read-out in assay [10]: Cytochrome P450 7A1 (Homo sapiens) (UniProt P22680)
In words: LTEA_HepaRG_CYP7A1: Life Technologies and Expression Analysis (LTEA) Assay for Cytochrome P450 7A1 (CYP7A1) using HepaRG (AID 2283496). A digest of the protocol: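 Gene expression endpoint in human HepaRG liver cells treated for 48 h with test chemicals (up to 100 uM, 0.5% DMSO). Values come from bidirectional concentration-response fitting versus DMSO.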

Read-out in assay [11]: Glutamate-cysteine ligase catalytic (GCLC), GCLC (gene 2729)
Put plainly: LTEA_HepaRG_GCLC: Life Technologies and Expression Analysis (LTEA) Assay for Glutamate-cysteine ligase catalytic (GCLC) using HepaRG (AID 2283498). Put shortly:
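Read-out is GCLC transcript level by Fluidigm-based TaqMan qRT-PCR, normalized to three housekeeping genes and fitted in both directions relative to 0.5% DMSO. Human HepaRG cells received chemicals for 48 h, up to 100 uM.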

Read-out in assay [12]: growth arrest and DNA damage 45 (GADD45G), GADD45G (gene 10912)
Put plainly: LTEA_HepaRG_GADD45G: Life Technologies and Expression Analysis (LTEA) Assay for growth arrest and DNA damage 45 (GADD45G) using HepaRG (AID 2283499). Put shortly: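 Gain or loss of GADD45G mRNA, quantified by TaqMan qRT-PCR against three housekeeping genes, is fitted in both directions relative to 0.5% DMSO. Human HepaRG cultures receive test chemical for 48 h at up to 100 uM.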

Read-out in assay [13]: Glutamate-cysteine ligase regulatory (GCLM), GCLM (gene 2730)
Put plainly: LTEA_HepaRG_GCLM: Life Technologies and Expression Analysis (LTEA) Assay for Glutamate-cysteine ligase regulatory (GCLM) using HepaRG (AID 2283500). A digest of the protocol: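 Human liver HepaRG cultures receive test chemicals for 48 hours at up to 100 uM in 0.5% DMSO. GCLM expression is measured by qRT-PCR and analysed for increases or decreases against vehicle.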

Read-out in assay [14]: Cytochrome P450 2C19 (Homo sapiens) (UniProt P33261)
In words: LTEA_HepaRG_CYP2C19: Life Technologies and Expression Analysis (LTEA) Assay for CYP2C19 using HepaRG (AID 2283482). A digest of the protocol: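 Transcript levels of CYP2C19 were quantified by qRT-PCR after HepaRG cells were treated for 48 hours with test chemicals up to 100 uM (eight half-log concentrations, 0.5% DMSO vehicle). Gain or loss of signal was fitted relative to DMSO.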

Chain of Cytochrome P450 3A7 (Homo sapiens) (P24462 whole entry, looked up): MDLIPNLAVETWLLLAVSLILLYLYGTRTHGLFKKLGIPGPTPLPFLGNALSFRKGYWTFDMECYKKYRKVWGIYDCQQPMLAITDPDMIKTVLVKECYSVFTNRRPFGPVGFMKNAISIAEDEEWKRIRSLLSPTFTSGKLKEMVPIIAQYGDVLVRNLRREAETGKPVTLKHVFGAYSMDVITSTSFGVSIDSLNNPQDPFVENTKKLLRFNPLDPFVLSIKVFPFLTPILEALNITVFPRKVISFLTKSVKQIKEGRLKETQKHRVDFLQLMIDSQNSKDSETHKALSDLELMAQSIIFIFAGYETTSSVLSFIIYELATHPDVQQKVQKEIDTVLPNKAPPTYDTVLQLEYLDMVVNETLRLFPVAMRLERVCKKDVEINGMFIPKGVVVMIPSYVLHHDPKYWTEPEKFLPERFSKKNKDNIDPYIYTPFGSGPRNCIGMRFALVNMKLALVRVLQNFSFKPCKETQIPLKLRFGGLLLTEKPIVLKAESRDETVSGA
Chain of Cytochrome P450 3A4 (Homo sapiens) (P08684 whole entry, looked up): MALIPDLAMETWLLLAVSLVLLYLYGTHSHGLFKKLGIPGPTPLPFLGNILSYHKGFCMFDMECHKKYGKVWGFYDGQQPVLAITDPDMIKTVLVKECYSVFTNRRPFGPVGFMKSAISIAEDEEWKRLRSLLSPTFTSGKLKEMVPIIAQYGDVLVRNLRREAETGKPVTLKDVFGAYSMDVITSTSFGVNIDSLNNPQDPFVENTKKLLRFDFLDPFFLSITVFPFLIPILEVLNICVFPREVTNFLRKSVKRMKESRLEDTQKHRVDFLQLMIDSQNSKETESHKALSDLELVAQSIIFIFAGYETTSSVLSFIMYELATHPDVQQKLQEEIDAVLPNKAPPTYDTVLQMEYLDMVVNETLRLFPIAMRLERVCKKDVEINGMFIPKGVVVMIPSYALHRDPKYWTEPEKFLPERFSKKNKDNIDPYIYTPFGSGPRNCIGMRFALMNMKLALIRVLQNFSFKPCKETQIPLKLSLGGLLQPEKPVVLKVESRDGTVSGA
Chain of Cytochrome P450 2C19 (Homo sapiens) (P33261 whole entry, looked up): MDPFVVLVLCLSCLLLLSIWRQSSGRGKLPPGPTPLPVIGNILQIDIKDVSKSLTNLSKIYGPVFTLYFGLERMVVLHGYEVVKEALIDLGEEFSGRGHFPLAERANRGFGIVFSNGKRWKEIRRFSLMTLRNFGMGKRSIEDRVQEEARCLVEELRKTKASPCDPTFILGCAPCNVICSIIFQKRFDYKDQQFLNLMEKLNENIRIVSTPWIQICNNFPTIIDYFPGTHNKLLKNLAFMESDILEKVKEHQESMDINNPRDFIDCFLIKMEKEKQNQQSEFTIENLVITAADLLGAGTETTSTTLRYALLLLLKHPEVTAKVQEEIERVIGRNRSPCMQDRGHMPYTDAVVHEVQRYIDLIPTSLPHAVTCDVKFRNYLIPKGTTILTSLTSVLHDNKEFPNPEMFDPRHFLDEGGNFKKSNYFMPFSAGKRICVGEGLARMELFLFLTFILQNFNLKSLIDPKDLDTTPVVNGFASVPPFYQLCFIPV

What is called AC50 is the concentration at which the activity in the assay is half-maximal. For the molecule `CCOP(=S)(OCC)SCn1c(=O)oc2cc(Cl)ccc21`, the AC50 in assay [1] was 17.7 µM (active). Moreover, the call (with CYP2C8 (gene 1558); with CYP2C9 (gene 1559); in the assay with CYP2E1 (gene 1571); with CYP4A11 (gene 1579); in assay [2]; in assay [3]) was inactive. The call (in assay [4]; in assay [5]; in assay [6]; in assay [7]; with CYP3A5 (gene 1577); in assay [8]) was inactive. Moreover, the molecule was classed as inactive in assay [9], in assay [10], in assay [11], in [12] and in [13].
On to `OC(c1ccc(Cl)cc1)(c1cncnc1)c1ccccc1Cl` (configuration not stated), for which the AC50 in assay [1] was 91.3 µM (active); in assay [14] it was 89.6 µM (active); with CYP2C8 (gene 1558), 83.6 µM (active); with CYP2C9 (gene 1559), 83.7 µM (active); in the assay with CYP2E1 (gene 1571) it was 46.7 µM (active); with CYP4A11 (gene 1579), 70.4 µM (active). For the same molecule, the AC50 was 11.4 µM (active) in [2]; 71.8 µM (active) in [3]; 34.1 µM (active) in [4]; 11.9 µM (active) in assay [7]; 80.4 µM (active) in assay [8]; 72.9 µM (active) in [9]. The concentration at half-maximal activity (AC50) in assay [10] is 77 µM (active); in [11], 50 µM (active); in assay [12] it was 68.7 µM (active); in assay [13], 57.8 µM (active). Besides, the molecule was called inactive (in [5]; in [6]; with CYP3A5 (gene 1577)).
For the molecule `C=CCC1=C(C)C(OC(=O)C2C(C=C(C)C)C2(C)C)CC1=O` (configuration not stated), the AC50 was 12.1 µM (active) and 90.6 µM (active) and 11.7 µM (active) in [1]; 85.6 µM (active) in the assay with CYP2C8 (gene 1558); 87.4 µM (active) with CYP2C9 (gene 1559); 70.6 µM (active) and 76.7 µM (active) and 60.9 µM (active) with CYP2E1 (gene 1571); 93.2 µM (active) and 95.2 µM (active) in the assay with CYP4A11 (gene 1579); 64.1 µM (active) and 71.1 µM (active) and 50 µM (active) in assay [5]. Moreover, the half-maximal activity concentration (AC50) is 50 µM (active) and 44.6 µM (active) in assay [8]; 84.3 µM (active) and 94.1 µM (active) and 90.4 µM (active) in [9]; 3.67 µM (active) and 72.6 µM (active) and 19.4 µM (active) in [10]. Further, the molecule was called inactive (with CYP2C8 (gene 1558); with CYP2C9 (gene 1559); in assay [2]; in [3]; in assay [4]; in assay [7]). For the same molecule, the call (with CYP3A5 (gene 1577); in [11]; in [12]; in assay [13]) was inactive.
Turning to `O=C(O)c1nc(Cl)ccc1Cl`, the call (in assay [1]; in assay [14]; with CYP2C8 (gene 1558); with CYP2C9 (gene 1559); in the assay with CYP2E1 (gene 1571); with CYP4A11 (gene 1579)) was inactive. In addition, the result in assay [2], in [3], in [4], in [5], in assay [6] and in assay [7] was inactive. Moreover, the outcome (with CYP3A5 (gene 1577); in assay [8]; in [9]; in [10]; in assay [11]; in assay [12]) was inactive. Moreover, in assay [13], the molecule was called inactive. Moreover, the half-maximal activity concentration (AC50) is 17.6 µM (active) in the assay with CYP2E1 (gene 1571) and 33.4 µM (active) in assay [8].
